Screens: PubChem, several laboratories
Compounds with a hit are over-represented: about 3.2% of the library has one in this group of screens.
GDH-TPI counter-1 = GDH-TPI coupled enzyme inhibition counter-screen; GDH-TPI coupled enzyme counterscreen, NADH absorbance; inhibition, % at 4.8 µM; actives 1.2% (n = 360,000); AID 588335; in the data active = inhibition above about 30%;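 also: 0% = DMSO wells and 100% = wells lacking the enzyme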
TcdB inh = TcdB glycohydrolase inhibition | AID 652162 | TcdB glycohydrolase enzymatic assay, plate reader | inhibition, % at 9.99 µM | actives 0.24% (n = 350,000); in the data active = inhibition above about 10%
FBA Mtb inh = Mtb fructose-bisphosphate aldolase inhibition | actives 2.3% (n = 360,000) | purified M. tuberculosis FBA, fluorescence read-out | inhibition, % at 1 µM | AID 588726 | P9WQA3;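 also: 0% = vehicle and 100% = reference inhibitor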
Target sequence (P9WQA3 whole entry, looked up): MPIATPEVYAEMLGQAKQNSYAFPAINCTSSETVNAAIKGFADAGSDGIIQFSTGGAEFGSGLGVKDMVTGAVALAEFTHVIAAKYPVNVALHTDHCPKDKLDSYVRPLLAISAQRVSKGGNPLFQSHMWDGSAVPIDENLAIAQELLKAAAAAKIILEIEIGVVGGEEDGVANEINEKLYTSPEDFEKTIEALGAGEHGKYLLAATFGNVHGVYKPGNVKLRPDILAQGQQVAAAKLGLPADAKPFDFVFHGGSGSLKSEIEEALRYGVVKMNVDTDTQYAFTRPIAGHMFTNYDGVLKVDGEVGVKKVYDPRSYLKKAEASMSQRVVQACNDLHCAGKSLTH
PrPC surface inh = cell surface PrPC inhibition, primary TR-FRET screen; actives 0.43% (n = 370,000); inhibition, % at 13.8 µM; P04156; TR-FRET read-out; in the data active = inhibition above about 24%; also: 0% = median of the test wells and 100% = reference compound wells
Y pestis TopoI = Y. pestis Topo-I inhibition via cleavage products | Y. pestis Topo-I cleavage product accumulation, plate reader | activity, % at 10 µM | actives 0.064% (n = 360,000) | AID 504884; in the data active = activity above about 50%, passing the limit was not always enough
Mtb FBA confirm = confirmation of M. tuberculosis fructose-bisphosphate aldolase inhibitors. shares compounds with FBA Mtb inh. purified M. tuberculosis FBA, fluorescence read-out. inhibition, % at 1 µM. actives 78% (n = 5,600). AID 651616;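 also: 0% = vehicle wells and 100% = reference inhibitor wells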
GDH-TPI counter-2 = counter-screen for M. tuberculosis FBA inhibitors: GDH-TPI coupled enzyme inhibition. shares compounds with FBA Mtb inh. GDH-TPI coupled enzyme counterscreen, fluorescence. inhibition, % at 1 µM. actives 81% (n = 5,600). AID 652141; in the data active = inhibition above about 10%
GDH-TPI dose = inhibits GDH-TPI coupling enzymes in dose response. shares compounds with FBA Mtb inh. GDH-TPI coupled enzyme assay, fluorescence, artifact counterscreen. IC50, µM. actives 79% (n = 170). AID 652145; call rule not given here
Numbers without * were called inactive; · = no result given; + = active, no number. Rule as the data show it, unless noted: active = inhibition above about 27%; inactive = the rest.

SMILES | GDH-TPI counter-1 | TcdB inh | FBA Mtb inh | PrPC surface inh | Y pestis TopoI | Mtb FBA confirm | GDH-TPI counter-2 | others
C[C@H](CO)N1C[C@H](C)[C@@H](CN(C)Cc2ccc(Cl)c(Cl)c2)Oc2ccc(NC(=O)CCC(F)(F)F)cc2C1=O | · | -1 | · | · | · | · | ·
COc1ccc(C2Nc3ccccc3C(=O)N2NC(C)=O)cc1OC (configuration not stated) | -2 | 1 | 36* | 2 | 2 | 36* | 26*
CNc1cncc(-c2ccc(OC)cc2OC)n1 | 23 | 0 | 52* | 6 | 3 | 4 | 2
COc1ccc(S(=O)(=O)Nc2ccc3c(c2)CC(=O)N([C@@H](C)CO)C[C@H](C)[C@@H](CN(C)C(=O)NC(C)C)O3)cc1 | · | -9 | · | · | · | · | ·
Cc1ccc(S(=O)(=O)N(C)C[C@@H]2OCCCC[C@@H](C)Oc3ccc(NS(=O)(=O)c4ccc(F)cc4)cc3C(=O)N([C@@H](C)CO)C[C@H]2C)cc1 | · | 0 | · | · | · | · | ·
O=C(N/N=C/c1cc(O)ccc1Br)c1cccnc1 | 15 | 1 | 5 | 3 | -5 | · | ·
C/C=C/c1ccc([C@@H]2[C@@H](CO)N(C(=O)NC(C)C)[C@H]2CN(C)C(C)=O)cc1 | · | 0 | · | · | · | · | ·
CCOC(=O)C1CCCN(c2ncnc3c2cnn3-c2ccc(OC)cc2)C1 (configuration not stated) | 1 | · | 3 | 9 | 17 | · | ·
C[C@H](CO)N1C[C@H](C)[C@H](CN(C)C(=O)c2ccncc2)OCCCC[C@H](C)Oc2ccc(NC(=O)Cc3ccccc3)cc2C1=O | · | -2 | · | · | · | · | ·
O=C(c1cc2c(ccc3ccccc32)oc1=O)N1CCN(CCO)CC1 | 26 | 0 | 53* | -12 | 9 | 63* | 62*
COc1ccc(C2CC(=O)C3=C(C2)Nc2ncnn2C3c2ccccc2)cc1 (configuration not stated) | 7 | · | 5 | 7 | 1 | · | ·
O=C(CSc1ccc2nc(-c3ccccc3)cn2n1)NCC1CCCO1 (configuration not stated) | 18 | 1 | 111* | -3 | 5 | + | +
Cc1cc(C)c(OCCCNC2CCCC2)c(Br)c1 | 6 | 0 | 67* | -3 | 28 | + | +
O=C(Cc1ccccc1)N/N=C/C=C/c1ccccc1[N+](=O)[O-] | 12 | -1 | 3 | -15 | 21 | · | ·
CCC(=O)N1[C@@H]2c3cccc(=O)n3C[C@@H]2[C@@H](CO)[C@@H]1C(=O)NCc1ccc(F)cc1 | · | 0 | · | · | · | · | ·
CN(C)CC#Cc1ccc([C@H]2[C@@H](CO)N3CCCCN(CC4CC4)C[C@H]23)cc1 | · | 0 | · | · | · | · | ·
COc1ccc2c(c1)c1ncn(Cc3ccc(F)cc3)c(=O)c1n2C | 1 | -5 | 51* | 13 | -1 | 3 | -2
CN(C(=O)C1CCCO1)c1nnc(-c2ccncc2)s1 (configuration not stated) | 4 | · | 63* | -3 | 0 | 104* | 89*
COc1cccc(CNC(=O)c2ccccc2N)c1 | 6 | · | 63* | -2 | -1 | 59* | 54*
CC(C)NC(=O)NCC[C@@H]1CC[C@@H](NS(=O)(=O)c2ccc(-c3ccccc3)cc2)[C@@H](CO)O1 | · | -1 | · | · | · | · | ·
CCc1csc(N2[C@@H](C#N)[C@H](c3ccc(-c4cccc(F)c4)cc3)[C@@H]2CO)n1 | · | 1 | · | · | · | · | ·
CNC[C@H]1OCCCC[C@H](C)Oc2ccc(NC(=O)Nc3ccccc3)cc2C(=O)N([C@H](C)CO)C[C@@H]1C | · | 1 | · | · | · | · | ·
O=C(NNC(=O)C1C2C=CC(C2)C1C(=O)O)c1ccccc1O (configuration not stated) | 4 | -1 | 9 | 1 | 1 | · | ·
COc1cc(/C=N/NC(=O)Cc2nnc(N)s2)cc(OC)c1OC | 6 | 0 | 6 | -11 | -5 | · | ·
Cc1ccc(S(=O)(=O)N(C)C[C@@H]2Oc3ccc(NC(=O)C4CC4)cc3CC(=O)N([C@H](C)CO)C[C@@H]2C)cc1 | · | -1 | · | · | · | · | ·
SMILES | GDH-TPI counter-1 | TcdB inh | FBA Mtb inh | PrPC surface inh | Y pestis TopoI | Mtb FBA confirm | GDH-TPI counter-2 | others
O=[N+]([O-])c1ccc(-c2ccc(C=Nc3cccc4ccccc34)o2)cc1 | 33* | · | 71* | -34 | -11 | 12 | -4 | GDH-TPI dose=>10
C=CCOc1ccc2c(CC)cc(=O)oc2c1C | 7 | 2 | 41* | 2 | 4 | + | 164*
CCOC(=O)C1CCN(C(=O)CCc2c(C)nc3cc(-c4ccc(OC)cc4OC)nn3c2C)CC1 | 1 | -3 | 50* | 9 | 15 | 100* | 68*
O=C(CCc1ccccc1)Nc1cccnc1 | -5 | 0 | 0 | 4 | 1 | · | ·
CCC(=O)NC[C@H]1[C@@H](c2ccc(C3=CCCC3)cc2)[C@H](CO)N1C(C)=O | · | -1 | · | · | · | · | ·
Cc1oc2ccc(OC(C(=O)O)c3ccccc3)cc2c1C(=O)O (configuration not stated) | 3 | -1 | 3 | 4 | -1 | · | ·
CCCn1c(-c2cccs2)nc2c1c(=O)[nH]c(=O)n2Cc1ccccc1 | 6 | 1 | 33* | 4 | 13 | 131* | 102*
CC1(C)Oc2ccc3ccc(=O)oc3c2[C@@H](O)[C@H]1O | 17 | 1 | 69* | 6 | 3 | 64* | 66*
Cc1cc2n(n1)C(c1ccc(N(C)C)cc1)Nc1ccccc1-2 (configuration not stated) | 29 | · | 33* | 10 | -2 | 98* | 82*
COc1cc(C(=O)NCC(=O)OC(C)C(=O)Nc2ncc(Cl)cc2Cl)cc(OC)c1OC (configuration not stated) | -4 | 0 | 48* | 7 | 5 | 69* | 74*
O=C(NNC(=S)Nc1ccc(Cl)cc1Cl)c1ccncc1 | 13 | -3 | -3 | 8 | -1 | · | ·
COCCNC(=O)Cc1c(C)c2c(cc(C)c3c(C)coc32)oc1=O | 1 | 1 | 38* | -1 | 10 | 159* | 125*
CNc1cnc(-c2ccsc2)cn1 | 9 | 1 | 88* | -8 | 6 | 134* | 110*
CCCN1C[C@H](C)[C@@H](OC)CN(C)C(=O)c2cc(NC(=O)c3ccccc3F)ccc2OC[C@@H]1C | · | 2 | · | · | · | · | ·
Cc1c(OCC(=O)NC(Cc2ccc(Cl)cc2)C(=O)O)ccc2c(-c3ccccc3)cc(=O)oc12 (configuration not stated) | 18 | -2 | 4 | 6 | 17 | · | ·
OCCOCCNc1ncnc2sc(-c3ccccc3)cc12 | 15 | · | 32* | -8 | 7 | 11 | 15*
Cc1ccc(C(O)c2ncc(-c3cccc4ccccc34)[nH]2)c(C)c1 (configuration not stated) | -3 | 1 | 39* | -7 | -7 | + | +
O=C(Nc1ccccc1F)c1coc(=O)c(Br)c1 | 14 | 1 | 107* | 0 | -3 | · | +
COc1cc2nc3n(c(=O)c2cc1OC)-c1cc2ccccc2cc1C(=O)NC3CC(C)C (configuration not stated) | 1 | -1 | -2 | 5 | 29 | · | ·
N#Cc1cc2ccccc2nc1N | 26 | 1 | 75* | 2 | 3 | 65* | 48*
CC(C)NC(=O)N1CC2(C1)[C@H](c1ccccc1)[C@H](CO)N2Cc1cccnc1 | · | 0 | · | · | · | · | ·
CC=Cc1ccc2n(c1=O)C[C@H]1[C@H](CO)[C@@H](C(=O)NCC3CC3)N(Cc3cccnc3)[C@@H]21 (mixture of isomers) | · | 0 | · | · | · | · | ·
